Test results as given in the supplement of paper PMC11732987, “Enantioselective OTUD7B fragment discovery through chemoproteomics screening and high-throughput optimisation” (Communications Chemistry, 2025).

What was measured:
Assay in all cases: log2 ratio of Biotin-Ahx-Ub-VS probe labelling (fragment/DMSO); higher = less target engagement (more negative = stronger competition), active = hit call of the paper (q ≤ 0.05, log2 ratio ≤ -1)
Conditions in all cases: compound concentration: 200 uM; treatment time: 3 h
USP42 = biological target: T1, USP42 (UniProt Q9H9J4)
T1 sequence (whole entry): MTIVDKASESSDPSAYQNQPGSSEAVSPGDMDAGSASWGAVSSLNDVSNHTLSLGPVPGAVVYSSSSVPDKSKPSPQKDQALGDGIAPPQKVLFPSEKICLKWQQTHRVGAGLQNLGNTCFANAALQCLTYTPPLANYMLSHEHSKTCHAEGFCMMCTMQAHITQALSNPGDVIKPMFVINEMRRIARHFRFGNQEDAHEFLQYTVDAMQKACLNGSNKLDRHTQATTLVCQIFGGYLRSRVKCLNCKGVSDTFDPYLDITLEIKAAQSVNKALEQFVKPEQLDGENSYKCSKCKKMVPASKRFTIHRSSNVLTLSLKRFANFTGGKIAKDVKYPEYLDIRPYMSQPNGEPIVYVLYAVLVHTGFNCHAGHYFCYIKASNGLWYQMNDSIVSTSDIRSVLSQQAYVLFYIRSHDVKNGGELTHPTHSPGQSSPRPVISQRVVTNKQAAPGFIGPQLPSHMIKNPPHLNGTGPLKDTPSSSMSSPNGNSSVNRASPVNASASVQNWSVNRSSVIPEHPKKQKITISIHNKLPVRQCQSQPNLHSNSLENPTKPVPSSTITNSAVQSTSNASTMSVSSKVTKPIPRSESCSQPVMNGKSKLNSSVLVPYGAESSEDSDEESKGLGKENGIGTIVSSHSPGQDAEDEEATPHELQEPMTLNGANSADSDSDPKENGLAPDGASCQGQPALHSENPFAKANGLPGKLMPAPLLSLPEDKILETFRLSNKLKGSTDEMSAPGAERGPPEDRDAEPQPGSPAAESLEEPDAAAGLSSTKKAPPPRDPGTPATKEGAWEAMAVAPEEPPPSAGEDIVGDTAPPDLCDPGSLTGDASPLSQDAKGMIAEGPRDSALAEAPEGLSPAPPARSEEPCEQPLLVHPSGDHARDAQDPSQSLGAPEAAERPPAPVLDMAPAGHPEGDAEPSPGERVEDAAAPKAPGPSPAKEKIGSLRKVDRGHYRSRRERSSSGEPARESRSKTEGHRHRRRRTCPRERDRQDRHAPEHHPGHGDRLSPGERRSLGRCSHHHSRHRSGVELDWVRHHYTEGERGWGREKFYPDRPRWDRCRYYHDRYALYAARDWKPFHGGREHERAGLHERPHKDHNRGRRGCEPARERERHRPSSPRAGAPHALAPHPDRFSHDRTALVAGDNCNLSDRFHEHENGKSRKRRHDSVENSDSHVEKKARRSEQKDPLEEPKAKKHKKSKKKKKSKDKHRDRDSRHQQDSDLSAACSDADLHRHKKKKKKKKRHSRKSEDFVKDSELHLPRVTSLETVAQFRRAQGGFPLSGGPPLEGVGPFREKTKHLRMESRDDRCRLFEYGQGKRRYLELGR
In short: (§1)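 Labelled DUBs from HEK293T lysate were NeutrAvidin-enriched, digested with LysC and trypsin, and run by diaPASEF LC-MS/MS. Before that, each 495 µg sample in Tris/CHAPS/IGEPAL buffer with protease inhibitors was treated in triplicate with fragment at 200 µM or vehicle for 3 h, then with Biotin-Ahx-Ub-VS at 0.5 µM final for 1 h. Values are average log2 ratios of fragment over vehicle by unpaired t-test, based on global-median-normalised Spectronaut label-free quantities from proteins with ≥2 unique peptides.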

USP46 = USP46 (UniProt P62068)
USP46, sequence (P62068 whole entry): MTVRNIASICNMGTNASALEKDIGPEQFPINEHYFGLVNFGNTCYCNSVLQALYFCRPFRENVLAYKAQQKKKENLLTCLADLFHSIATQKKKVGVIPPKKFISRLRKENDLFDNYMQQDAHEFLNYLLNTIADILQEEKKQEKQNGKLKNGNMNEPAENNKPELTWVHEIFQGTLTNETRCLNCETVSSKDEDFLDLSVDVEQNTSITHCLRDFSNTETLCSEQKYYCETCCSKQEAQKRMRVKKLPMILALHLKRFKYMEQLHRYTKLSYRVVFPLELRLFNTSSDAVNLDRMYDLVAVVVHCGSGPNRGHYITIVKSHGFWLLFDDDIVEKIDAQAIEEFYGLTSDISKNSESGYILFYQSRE
In short: as §1

USP47 = biological target: T2, USP47 (UniProt Q96K76)
T2 sequence (whole entry): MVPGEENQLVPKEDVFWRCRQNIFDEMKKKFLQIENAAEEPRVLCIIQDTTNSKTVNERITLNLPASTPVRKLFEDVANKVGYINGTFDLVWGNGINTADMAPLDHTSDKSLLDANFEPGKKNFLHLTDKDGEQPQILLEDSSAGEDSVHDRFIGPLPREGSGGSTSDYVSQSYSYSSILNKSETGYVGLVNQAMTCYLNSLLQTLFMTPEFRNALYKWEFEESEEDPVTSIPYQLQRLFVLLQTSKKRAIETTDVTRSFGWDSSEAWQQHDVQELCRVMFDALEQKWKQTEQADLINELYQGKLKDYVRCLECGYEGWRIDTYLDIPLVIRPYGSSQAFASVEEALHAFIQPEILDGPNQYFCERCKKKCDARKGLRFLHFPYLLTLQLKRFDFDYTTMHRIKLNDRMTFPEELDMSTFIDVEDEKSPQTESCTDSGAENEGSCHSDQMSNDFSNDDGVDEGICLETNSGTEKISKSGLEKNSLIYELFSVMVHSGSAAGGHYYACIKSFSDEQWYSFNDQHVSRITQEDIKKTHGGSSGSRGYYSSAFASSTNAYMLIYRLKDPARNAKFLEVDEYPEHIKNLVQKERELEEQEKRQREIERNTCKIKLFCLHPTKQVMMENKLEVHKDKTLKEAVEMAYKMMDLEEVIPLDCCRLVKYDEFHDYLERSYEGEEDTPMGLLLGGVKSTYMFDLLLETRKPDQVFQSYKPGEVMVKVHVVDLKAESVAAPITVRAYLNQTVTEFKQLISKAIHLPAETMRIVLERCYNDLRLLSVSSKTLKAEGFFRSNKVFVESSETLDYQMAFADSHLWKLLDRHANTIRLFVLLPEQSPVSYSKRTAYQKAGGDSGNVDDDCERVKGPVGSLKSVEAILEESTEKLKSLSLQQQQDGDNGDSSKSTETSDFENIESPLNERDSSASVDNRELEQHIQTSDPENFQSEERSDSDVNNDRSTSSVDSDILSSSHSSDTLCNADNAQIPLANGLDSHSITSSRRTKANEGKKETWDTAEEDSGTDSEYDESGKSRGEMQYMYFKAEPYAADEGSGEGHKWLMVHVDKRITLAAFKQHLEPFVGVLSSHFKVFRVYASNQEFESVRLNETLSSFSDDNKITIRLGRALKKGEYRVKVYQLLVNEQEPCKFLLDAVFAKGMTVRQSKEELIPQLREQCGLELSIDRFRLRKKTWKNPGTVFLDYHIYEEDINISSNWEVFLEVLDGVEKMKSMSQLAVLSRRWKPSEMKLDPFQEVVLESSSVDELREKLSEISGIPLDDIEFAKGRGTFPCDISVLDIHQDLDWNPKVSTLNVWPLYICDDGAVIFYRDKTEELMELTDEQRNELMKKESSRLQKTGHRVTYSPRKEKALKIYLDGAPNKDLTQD
In short: as §1

USP48 = biological target: T3, USP48 (UniProt Q86UV5)
T3 sequence (whole entry): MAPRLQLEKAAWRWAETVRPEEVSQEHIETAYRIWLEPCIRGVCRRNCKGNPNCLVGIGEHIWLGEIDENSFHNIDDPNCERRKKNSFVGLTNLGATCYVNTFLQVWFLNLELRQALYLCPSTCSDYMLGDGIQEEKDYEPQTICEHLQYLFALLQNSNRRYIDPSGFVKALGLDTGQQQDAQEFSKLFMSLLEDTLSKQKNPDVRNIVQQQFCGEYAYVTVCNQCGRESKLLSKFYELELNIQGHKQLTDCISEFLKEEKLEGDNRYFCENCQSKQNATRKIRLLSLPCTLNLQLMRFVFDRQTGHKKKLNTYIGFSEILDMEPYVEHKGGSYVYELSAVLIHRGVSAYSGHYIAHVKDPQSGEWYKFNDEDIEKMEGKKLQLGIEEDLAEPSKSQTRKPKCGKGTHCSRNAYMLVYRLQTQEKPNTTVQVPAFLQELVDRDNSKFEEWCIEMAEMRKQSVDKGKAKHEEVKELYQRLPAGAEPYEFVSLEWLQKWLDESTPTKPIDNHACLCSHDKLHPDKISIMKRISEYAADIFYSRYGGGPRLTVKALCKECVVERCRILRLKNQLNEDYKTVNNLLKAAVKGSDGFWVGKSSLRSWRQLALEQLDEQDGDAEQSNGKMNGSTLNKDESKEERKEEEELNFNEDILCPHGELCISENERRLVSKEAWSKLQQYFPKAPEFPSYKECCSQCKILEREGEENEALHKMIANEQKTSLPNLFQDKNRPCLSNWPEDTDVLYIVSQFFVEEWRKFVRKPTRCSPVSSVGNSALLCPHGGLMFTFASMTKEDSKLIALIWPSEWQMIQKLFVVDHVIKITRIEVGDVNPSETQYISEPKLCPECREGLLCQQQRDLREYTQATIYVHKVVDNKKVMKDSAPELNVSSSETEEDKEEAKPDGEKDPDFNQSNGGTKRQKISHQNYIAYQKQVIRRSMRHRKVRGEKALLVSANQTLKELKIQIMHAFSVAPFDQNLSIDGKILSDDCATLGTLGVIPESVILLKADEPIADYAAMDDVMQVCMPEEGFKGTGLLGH
In short: as §1

USP5 = biological target: T4, USP5 (UniProt P45974)
T4 sequence (whole entry): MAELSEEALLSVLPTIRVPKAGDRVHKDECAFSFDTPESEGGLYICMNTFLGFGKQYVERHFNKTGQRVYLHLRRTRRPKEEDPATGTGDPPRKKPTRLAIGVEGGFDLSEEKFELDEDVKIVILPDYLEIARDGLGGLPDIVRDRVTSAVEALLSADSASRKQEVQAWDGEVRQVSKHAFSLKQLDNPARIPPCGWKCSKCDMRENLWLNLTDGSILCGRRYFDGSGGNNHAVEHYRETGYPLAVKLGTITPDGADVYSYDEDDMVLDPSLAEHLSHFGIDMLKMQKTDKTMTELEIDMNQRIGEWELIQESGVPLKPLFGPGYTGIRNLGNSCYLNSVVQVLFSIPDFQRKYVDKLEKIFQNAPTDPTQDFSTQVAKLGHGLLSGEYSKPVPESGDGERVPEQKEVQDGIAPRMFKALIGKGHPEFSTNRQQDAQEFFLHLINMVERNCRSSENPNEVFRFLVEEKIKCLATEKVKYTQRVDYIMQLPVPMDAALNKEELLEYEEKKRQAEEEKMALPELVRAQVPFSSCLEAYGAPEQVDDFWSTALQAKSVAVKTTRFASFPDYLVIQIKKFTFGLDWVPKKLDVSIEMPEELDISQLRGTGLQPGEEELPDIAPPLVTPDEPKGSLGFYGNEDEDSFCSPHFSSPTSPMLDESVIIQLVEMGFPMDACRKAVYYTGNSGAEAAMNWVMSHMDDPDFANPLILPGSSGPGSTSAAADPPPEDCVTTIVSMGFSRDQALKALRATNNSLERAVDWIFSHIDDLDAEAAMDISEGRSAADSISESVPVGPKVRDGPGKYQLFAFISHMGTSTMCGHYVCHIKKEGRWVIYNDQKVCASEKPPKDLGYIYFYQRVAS
In short: as §1

USP54 = USP54 (UniProt Q70EL1)
In short: as §1

USP7 = USP7 (UniProt Q93009)
USP7, sequence (Q93009 whole entry, looked up): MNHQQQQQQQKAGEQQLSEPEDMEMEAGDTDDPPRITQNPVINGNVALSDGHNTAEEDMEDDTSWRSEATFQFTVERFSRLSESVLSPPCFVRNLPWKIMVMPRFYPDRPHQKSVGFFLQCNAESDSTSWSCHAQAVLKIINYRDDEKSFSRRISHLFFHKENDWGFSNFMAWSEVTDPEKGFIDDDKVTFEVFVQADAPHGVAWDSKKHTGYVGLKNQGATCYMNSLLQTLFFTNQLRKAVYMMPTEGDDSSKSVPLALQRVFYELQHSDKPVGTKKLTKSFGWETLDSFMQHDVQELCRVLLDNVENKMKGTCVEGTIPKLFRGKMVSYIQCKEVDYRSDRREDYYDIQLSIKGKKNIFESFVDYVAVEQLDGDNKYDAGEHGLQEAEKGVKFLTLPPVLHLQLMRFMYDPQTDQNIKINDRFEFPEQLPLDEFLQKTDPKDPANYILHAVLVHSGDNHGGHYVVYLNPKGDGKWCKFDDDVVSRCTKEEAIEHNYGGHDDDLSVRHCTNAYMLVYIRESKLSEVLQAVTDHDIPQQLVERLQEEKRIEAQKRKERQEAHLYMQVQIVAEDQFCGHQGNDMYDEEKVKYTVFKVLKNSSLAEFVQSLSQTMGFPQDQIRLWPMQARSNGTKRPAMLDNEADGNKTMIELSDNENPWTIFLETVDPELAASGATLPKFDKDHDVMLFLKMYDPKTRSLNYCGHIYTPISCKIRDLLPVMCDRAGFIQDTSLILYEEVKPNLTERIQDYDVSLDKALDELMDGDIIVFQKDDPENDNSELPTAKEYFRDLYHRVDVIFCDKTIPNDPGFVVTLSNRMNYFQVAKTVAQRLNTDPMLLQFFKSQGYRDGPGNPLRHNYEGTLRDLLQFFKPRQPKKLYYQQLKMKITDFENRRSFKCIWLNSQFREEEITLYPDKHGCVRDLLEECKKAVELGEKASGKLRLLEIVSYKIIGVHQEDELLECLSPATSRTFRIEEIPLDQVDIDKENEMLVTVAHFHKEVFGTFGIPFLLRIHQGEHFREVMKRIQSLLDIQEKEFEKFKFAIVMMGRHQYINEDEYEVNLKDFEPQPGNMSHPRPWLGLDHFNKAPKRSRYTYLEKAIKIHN
In short: as §1

USP8 = biological target: T5, USP8 (UniProt P40818)
T5 sequence (whole entry): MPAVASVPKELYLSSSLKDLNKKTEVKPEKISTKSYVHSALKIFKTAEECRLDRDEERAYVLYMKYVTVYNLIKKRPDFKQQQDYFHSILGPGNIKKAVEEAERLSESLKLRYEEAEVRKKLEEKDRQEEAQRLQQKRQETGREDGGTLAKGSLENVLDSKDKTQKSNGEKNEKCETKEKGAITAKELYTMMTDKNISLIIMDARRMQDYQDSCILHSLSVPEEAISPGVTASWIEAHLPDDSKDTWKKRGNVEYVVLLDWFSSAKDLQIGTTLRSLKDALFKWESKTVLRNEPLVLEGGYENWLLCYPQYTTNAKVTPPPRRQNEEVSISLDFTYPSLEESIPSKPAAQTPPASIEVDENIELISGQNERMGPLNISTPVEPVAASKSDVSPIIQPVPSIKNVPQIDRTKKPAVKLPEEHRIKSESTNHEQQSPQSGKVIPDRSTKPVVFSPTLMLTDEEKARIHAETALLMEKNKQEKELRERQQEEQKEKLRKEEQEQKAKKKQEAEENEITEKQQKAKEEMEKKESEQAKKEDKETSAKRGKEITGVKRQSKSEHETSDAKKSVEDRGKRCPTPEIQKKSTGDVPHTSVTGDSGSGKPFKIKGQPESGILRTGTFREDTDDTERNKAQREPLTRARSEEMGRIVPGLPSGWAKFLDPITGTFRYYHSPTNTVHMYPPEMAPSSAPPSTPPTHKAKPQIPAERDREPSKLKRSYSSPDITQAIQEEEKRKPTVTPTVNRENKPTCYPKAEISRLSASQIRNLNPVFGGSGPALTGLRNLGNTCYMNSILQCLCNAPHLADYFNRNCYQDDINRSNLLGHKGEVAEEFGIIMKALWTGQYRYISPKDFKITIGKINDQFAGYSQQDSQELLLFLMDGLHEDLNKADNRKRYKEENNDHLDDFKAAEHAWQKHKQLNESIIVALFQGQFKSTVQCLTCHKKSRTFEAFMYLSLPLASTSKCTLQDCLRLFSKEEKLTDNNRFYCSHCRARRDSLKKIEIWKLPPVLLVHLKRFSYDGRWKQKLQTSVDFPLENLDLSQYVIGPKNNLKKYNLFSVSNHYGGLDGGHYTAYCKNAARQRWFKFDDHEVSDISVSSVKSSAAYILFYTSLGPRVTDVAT
In short: as §1

USP9X = USP9X (UniProt Q93008)
USP9X, sequence (Q93008 whole entry): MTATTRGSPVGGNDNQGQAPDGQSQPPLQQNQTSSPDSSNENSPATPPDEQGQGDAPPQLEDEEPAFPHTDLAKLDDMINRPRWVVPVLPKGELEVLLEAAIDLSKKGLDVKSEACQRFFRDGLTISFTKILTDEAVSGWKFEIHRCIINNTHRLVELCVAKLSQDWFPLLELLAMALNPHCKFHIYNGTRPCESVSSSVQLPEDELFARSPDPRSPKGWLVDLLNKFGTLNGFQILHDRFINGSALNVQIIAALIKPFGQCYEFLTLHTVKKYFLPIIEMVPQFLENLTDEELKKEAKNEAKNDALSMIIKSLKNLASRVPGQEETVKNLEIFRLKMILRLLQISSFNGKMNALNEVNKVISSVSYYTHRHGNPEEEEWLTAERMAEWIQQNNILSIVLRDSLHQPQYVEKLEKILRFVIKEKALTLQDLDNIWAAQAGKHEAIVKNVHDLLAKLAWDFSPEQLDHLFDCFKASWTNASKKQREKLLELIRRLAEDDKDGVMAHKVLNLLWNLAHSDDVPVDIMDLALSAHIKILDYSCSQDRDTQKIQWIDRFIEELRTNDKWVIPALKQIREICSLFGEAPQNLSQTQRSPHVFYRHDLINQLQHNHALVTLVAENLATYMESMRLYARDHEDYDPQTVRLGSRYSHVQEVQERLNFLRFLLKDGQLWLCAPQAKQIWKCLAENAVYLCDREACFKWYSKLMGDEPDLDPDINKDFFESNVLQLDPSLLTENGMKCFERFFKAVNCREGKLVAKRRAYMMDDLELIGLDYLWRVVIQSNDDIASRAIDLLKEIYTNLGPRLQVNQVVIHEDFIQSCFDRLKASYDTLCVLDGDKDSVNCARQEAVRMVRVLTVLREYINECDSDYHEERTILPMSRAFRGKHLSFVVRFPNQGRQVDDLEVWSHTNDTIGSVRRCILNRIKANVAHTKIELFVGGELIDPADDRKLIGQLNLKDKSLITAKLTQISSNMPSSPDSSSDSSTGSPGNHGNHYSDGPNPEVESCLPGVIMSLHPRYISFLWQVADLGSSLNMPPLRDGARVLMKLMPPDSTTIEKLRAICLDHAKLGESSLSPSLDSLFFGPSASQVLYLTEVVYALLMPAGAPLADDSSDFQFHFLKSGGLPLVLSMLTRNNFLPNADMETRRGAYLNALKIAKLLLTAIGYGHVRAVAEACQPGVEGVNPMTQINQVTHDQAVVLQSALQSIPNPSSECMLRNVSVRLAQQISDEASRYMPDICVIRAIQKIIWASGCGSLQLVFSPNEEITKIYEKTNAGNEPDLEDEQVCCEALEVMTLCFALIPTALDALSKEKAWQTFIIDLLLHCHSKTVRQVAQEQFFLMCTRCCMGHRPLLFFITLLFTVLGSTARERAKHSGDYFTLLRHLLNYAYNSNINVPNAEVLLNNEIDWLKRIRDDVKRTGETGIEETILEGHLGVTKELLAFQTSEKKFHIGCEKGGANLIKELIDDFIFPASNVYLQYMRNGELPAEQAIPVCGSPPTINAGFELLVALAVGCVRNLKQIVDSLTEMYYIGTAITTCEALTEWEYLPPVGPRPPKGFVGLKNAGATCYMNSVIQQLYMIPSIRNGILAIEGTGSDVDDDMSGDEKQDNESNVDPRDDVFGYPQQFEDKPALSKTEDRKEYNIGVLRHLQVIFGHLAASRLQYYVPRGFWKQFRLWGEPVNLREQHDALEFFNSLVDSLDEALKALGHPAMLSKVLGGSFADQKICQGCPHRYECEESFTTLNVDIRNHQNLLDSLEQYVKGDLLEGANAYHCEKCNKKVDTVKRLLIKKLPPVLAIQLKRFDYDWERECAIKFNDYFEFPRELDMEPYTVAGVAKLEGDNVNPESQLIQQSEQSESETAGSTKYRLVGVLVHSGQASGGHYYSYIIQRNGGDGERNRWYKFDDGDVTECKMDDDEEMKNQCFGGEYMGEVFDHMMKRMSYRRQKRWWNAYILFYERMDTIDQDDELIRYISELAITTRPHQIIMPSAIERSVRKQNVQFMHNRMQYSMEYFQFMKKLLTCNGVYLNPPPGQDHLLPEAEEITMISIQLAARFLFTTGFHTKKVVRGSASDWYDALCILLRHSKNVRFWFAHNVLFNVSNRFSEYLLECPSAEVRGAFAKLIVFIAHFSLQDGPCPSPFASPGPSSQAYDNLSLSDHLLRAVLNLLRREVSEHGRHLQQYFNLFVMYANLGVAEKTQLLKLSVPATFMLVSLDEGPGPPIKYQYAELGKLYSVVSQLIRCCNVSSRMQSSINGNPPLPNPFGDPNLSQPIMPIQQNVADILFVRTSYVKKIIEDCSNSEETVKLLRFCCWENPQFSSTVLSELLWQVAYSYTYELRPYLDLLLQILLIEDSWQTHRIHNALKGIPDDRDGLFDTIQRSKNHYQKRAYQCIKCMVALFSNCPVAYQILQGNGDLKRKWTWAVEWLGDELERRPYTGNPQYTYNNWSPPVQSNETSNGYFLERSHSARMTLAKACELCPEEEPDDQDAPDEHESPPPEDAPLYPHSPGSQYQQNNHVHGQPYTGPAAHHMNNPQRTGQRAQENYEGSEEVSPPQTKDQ
In short: as §1

UniProt O00487 = biological target: UniProt O00487
UniProt O00487, sequence (O00487 whole entry): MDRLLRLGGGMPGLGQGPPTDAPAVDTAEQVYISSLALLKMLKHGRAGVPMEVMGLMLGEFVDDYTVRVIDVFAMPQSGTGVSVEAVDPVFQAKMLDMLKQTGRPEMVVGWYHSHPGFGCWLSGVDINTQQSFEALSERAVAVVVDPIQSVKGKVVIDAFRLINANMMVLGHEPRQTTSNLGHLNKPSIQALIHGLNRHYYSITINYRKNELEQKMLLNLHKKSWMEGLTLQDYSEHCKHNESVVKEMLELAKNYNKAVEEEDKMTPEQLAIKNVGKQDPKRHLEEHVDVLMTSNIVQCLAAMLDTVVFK
In short: as §1

Measured: log2 ratio of Biotin-Ahx-Ub-VS probe labelling

O=C(CCl)NCc1ccc2c(c1)OCO2
inactive: USP42 0.271 | USP46 0.12 | USP47 0.0619 | USP48 -0.33 | USP5 0.376 | USP54 0.581 | USP7 -0.297 | USP8 -0.155 | USP9X -0.147 | UniProt O00487 -0.108
